# Reference: PubChem BioAssay AID743269 (The Scripps Research Institute Molecular Screening Center, 2014)
# In all, about 370,000 compounds went through this assay and about 2,400 (0.65%) were called active.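 The calls were made as follows: active = inhibition above the screen-wide mean plus 3 SD (cut at about 13% in these data); inactive = the rest.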 The full list was thinned out, with actives kept by preference.
# System: HIV-1 integrase (with human LEDGF/p75)
# Experiment: blockers of LEDGF/p75-dependent integrase strand transfer – biochemical, TR-FRET, high throughput, primary screen (AID 743269);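 also: signal is the Cy5 over europium emission ratio at 671 and 618 nm; 0% = plate median of compound wells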
# Details: TR-FRET IN-LEDGF/p75 DNA integration, Eu/Cy5; at 3.7 µM; active compounds read high
row,SMILES,inhibition
1,COC(=O)[C@]12C[C@H](CC(=O)NCc3cccs3)C(=O)N(CCc3ccc(OC)c(OC)c3)C1=C[C@H](C(C)C)O[C@@H]2C1CC1,4.37% (inactive)
2,Cc1cc(=O)oc2c3c(cc(OCC(=O)N[C@H](C(=O)O)c4ccccc4)c12)OC(C)(C)CC3,18.2% (active)
3,CCN(CC)C(=O)CC[C@@H]1CC[C@]2(CCCN(S(=O)(=O)C3CCCCC3)C2)O1,-3.12% (inactive)
4,O=S(=O)(Nc1ccc(O)c2ccccc12)c1ccc(OC(F)(F)F)cc1,16.5% (active)
5,CCCCC(=O)N[C@@H]1CC[C@@]23CCCN2C(=O)CCC[C@H]3[C@H]1C,0.47% (inactive)
6,O=C(c1cccc(N2CCCC2=O)c1)N1CCOCC1,-4.51% (inactive)
7,CN(C(=O)COC(=O)c1cc(-c2ccco2)nc2ccccc12)C1CCS(=O)(=O)C1 (stereo unspecified),30.7% (active)
8,C=C1C(C(C)C)N(C)C2=NC(c3ccccc3)CC(=O)N12 (stereo unspecified),1.74% (inactive)
9,C=CCN1C(=O)[C@@H](CC(=O)NCCCCc2ccccc2)[C@]2(C(=O)OCC)CCCCC/C=C/12,-2.38% (inactive)
10,O=C(NC1CCCCN(Cc2cccc(C(F)(F)F)c2)C1=O)c1ccccc1I (stereo unspecified),-1.97% (inactive)
11,COC(=O)c1ccc(COc2ccc(/C=C/C(=O)c3ccc(OC)c(CSCC(=O)O)c3)cc2OC)cc1,1.77% (inactive)
12,O=C(Nc1cc(Cl)cc(Cl)c1)OCCN1CCCC12CCC(c1ccccc1)CC2 (stereo unspecified),-0.23% (inactive)
13,COc1ccc(C(=O)CSc2n[nH]c(N)n2)cc1,-3.51% (inactive)
14,COc1ccc(/C=C2\CC3(OC(C)=O)CCCN2C3)cc1 (stereo unspecified),-2.77% (inactive)
15,Nc1ccc2nc3c(=O)[nH]c(=S)[nH]c3nc2c1,39.9% (active)
16,CC1(C(=O)NCc2ccc3c(c2)OCO3)CCN1CCc1ccccc1 (stereo unspecified),3.29% (inactive)
17,CCOC(=O)c1ccc(NC(=S)N2CCN(c3ccccn3)CC2)cc1,3.04% (inactive)
18,COc1ccc(CN(CCN2CCOCC2)C(=O)c2ccc(C)cc2)cc1OC,-0.71% (inactive)
19,Cc1ccc(-n2c(SCC(=O)Nc3cccc4ccccc34)nnc2-c2ccco2)cc1,1.78% (inactive)
20,CCOc1ccc(N(CC(=O)Nc2c(C)n(C)n(-c3ccccc3)c2=O)S(=O)(=O)c2ccc(Cl)s2)cc1,2.7% (inactive)
21,Cc1ccccc1C(=O)N1CCC(C(=O)Oc2ccc(C#N)cc2)CC1,-4.31% (inactive)
22,OCCN1CCOCCOCCN(CCO)CCN(CCO)CC1,-1.91% (inactive)
23,O=C(CSc1nnc(COc2ccccc2)n1-c1ccc(Cl)cc1)Nc1ccc2c(c1)OCO2,-1.91% (inactive)
24,O=C(CCl)NC1CCCCN(Cc2cccc(C(F)(F)F)c2)C1=O (stereo unspecified),0.3% (inactive)
25,C=CCN1[C@H](CC(C)C)COc2cccc(N3CCCC3)c2S1(=O)=O,-3.3% (inactive)
26,CCN(CC)S(=O)(=O)c1cc(C(=O)Nc2ccccn2)ccc1C,1.24% (inactive)

row,SMILES,inhibition
1,CCOC(=O)CN1C(=O)C(O)(CC(=O)c2ccccn2)c2ccccc21 (stereo unspecified),3.17% (inactive)
2,CCC(NC(=O)C1C2C=CC3(CN(Cc4ccccc4)C(=O)C13)O2)c1ccccc1 (stereo unspecified),-1.5% (inactive)
3,CC(=O)c1nc2ccccc2n1Cc1ccccc1,22.6% (active)
4,CCOc1ccc(-n2c(SCC(=O)Nc3cc(C)c(NC(=O)c4ccccc4)cc3OC)nnc2-c2cccc(Cl)c2)cc1,-4.78% (inactive)
5,COCCNC(=S)c1ccc(OC)cc1,-1.56% (inactive)
6,C[C@H]1[C@H](NC(=O)c2cccc(N(C)C)c2)CC[C@@]23CCCN2C(=O)CCC[C@@H]13,-2.54% (inactive)
7,COc1ccc2c(c1)CN1CN(CCc3ccccc3)S(=O)(=O)CC21 (stereo unspecified),3.16% (inactive)
8,CCOc1ccc(Oc2c(Cl)cnn(-c3ccc(C)cc3)c2=O)cc1,-2.65% (inactive)
9,CCOC(=O)[C@]12CCCC3=C1N(CCC3)C(=O)[C@@H](CC(=O)N1CCSCC1)C2,4.16% (inactive)
10,CN(C)c1ccc(C(CC(=O)O)C(=O)O)cc1 (stereo unspecified),18.1% (active)
11,Cc1c(C#N)c(NC(=O)c2ccccc2)n(Cc2ccccc2)c1C,0.96% (inactive)
12,CCCCNC(=O)OC1CC2CC1[C@H]1CCCCN1C2=O (stereo partly specified),25.4% (active)
13,COC(=O)c1cccc(Cn2ccc3ccc(-c4ccc5ccn(C(=O)c6ccccc6C)c5c4)cc32)c1,1.28% (inactive)
14,C=CC1=C(C(=O)O)N2C(=O)[C@@H](NC(=O)/C(=N\OCC(=O)O)c3csc(N)n3)[C@H]2SC1,19.9% (active)
15,CN(C)[C@@H]1C(=O)C(C(N)=O)=C(O)[C@@]2(O)C(=O)C3=C(O)c4c(O)ccc(Cl)c4[C@@H](O)[C@H]3C[C@@H]12,38.5% (active)
16,CCOC(=O)[C@]12CCCC=C1N(CCCOC)C(=O)[C@@H]2CC(=O)N1CCOCC1,4.81% (inactive)
17,COc1ccc(Cn2cc(CN3[C@@H](CC(C)C)COc4cc(Br)ccc4S3(=O)=O)nn2)cc1,3.34% (inactive)
18,O=C1OC(NC(=O)c2ccccc2)C(N2CCOCC2)=C1Cl (stereo unspecified),1.92% (inactive)
19,Cc1ccc(C(=O)N2CCCc3ccccc32)c(Cl)c1,38% (active)
20,COc1ccc(C2NC(=O)N(C)C(C)=C2[N+](=O)[O-])cc1 (stereo unspecified),-0.24% (inactive)
21,CCCC(C(=O)OCCN(CC)CC)(c1ccccc1)c1ccccc1,-3.9% (inactive)
22,O=C(NCc1ccco1)C1CCCN(S(=O)(=O)c2ccc(Cl)s2)C1 (stereo unspecified),-0.9% (inactive)
23,N#CCC[C@H]1CC[C@]2(CCCN(Cc3ccc(Cl)cc3)C2)O1,0.5% (inactive)
24,COc1ccc(CN2C(=O)N3Cc4cc(OC)ccc4C3CS2(=O)=O)cc1 (stereo unspecified),0.03% (inactive)
25,CCOC(=O)c1ccc(NC(=O)c2c(N)n(C)c(=O)[nH]c2=O)cc1,-0.3% (inactive)
